The values below come from PubChem BioAssay (NCI).

Molecules are shown by their SMILES. About 83,000 compounds went through this panel and 20% of them were active in at least one assay; those are over-represented in the sample as a whole.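 Cells were grown in 96-well plates and exposed to the test compound at a single concentration for 48 hours; results are reported as percent growth, with values below 10 considered active.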 Unmarked numbers belong to inactive results. Active and inactive are the calls of the source.

Test systems include SR leukemia; RPMI-8226 leukemia; OVCAR-8 ovarian; OVCAR-5 ovarian; OVCAR-4 ovarian; SK-OV-3 ovarian; IGROV1 ovarian; OVCAR-3 ovarian; HS 578T breast; NCI/ADR-RES ovarian; T-47D breast; BT-549 breast; MDA-MB-435 melanoma; SW-620 colon; MCF7 breast; HCT-116 colon; HCC-2998 colon; KM12 colon.
Test in all cases: NCI-60 one-dose screen, 48 h (100 = growth as untreated, 0 = no growth, -100 = all killed)
What all share (settings): 10 µM unless noted

In the case of `O=C1Nc2ccccc2/C1=C/c1ccc(COCC2CO2)n1-c1ccc(O)cc1` (centres undefined), the growth in the test on SR leukemia was 100%; with RPMI-8226 leukemia, 95.7%; in the test with OVCAR-8 ovarian, 101%; with OVCAR-5 ovarian, 107%; in the test with OVCAR-4 ovarian, 101%; with SK-OV-3 ovarian, 114%. In addition, the growth in the test on IGROV1 ovarian is 104%; with OVCAR-3 ovarian, 111%; in the test on HS 578T breast, 104%; in the test on NCI/ADR-RES ovarian it was 106%; in the test on T-47D breast it was 91.4%; in the test on BT-549 breast, 106%. In addition, the growth with MDA-MB-435 melanoma is 103%; in the test with SW-620 colon, 96.2%; in the test on MCF7 breast, 84.6%; in the test on HCT-116 colon, 99.2%; in the test with HCC-2998 colon, 108%; in the test on KM12 colon, 17.8%.
Regarding `CC(C)c1ccc(NCc2cn(-c3ccc(C(=O)O)cc3)nc2-c2cc(C(F)(F)F)cc(C(F)(F)F)c2)cc1`, the growth in the test with SR leukemia was 101%; with RPMI-8226 leukemia, 65.7%; in the test on OVCAR-8 ovarian it was 85%; in the test with OVCAR-5 ovarian it was 103%; in the test on OVCAR-4 ovarian, 96.2%; in the test with SK-OV-3 ovarian, 90.5%. Further, the growth in the test with IGROV1 ovarian was 92.7%; in the test with OVCAR-3 ovarian it was 80.9%; with HS 578T breast, 68%; in the test with NCI/ADR-RES ovarian, 82.8%; with T-47D breast, 71%; in the test on BT-549 breast, 102%. The growth in the test with MDA-MB-435 melanoma is 91%; with SW-620 colon, 86.8%; with MCF7 breast, 75.3%; in the test with HCT-116 colon it was 84%; with HCC-2998 colon, 97%; with KM12 colon it was 82.5%.
Turning to `CCCCCc1ccc(S(=O)(=O)Nc2cccc(-c3csc(NC(=O)CN4CCN(CCO)CC4)n3)c2)cc1`, the growth in the test with SR leukemia is 5.04% (active); in the test on RPMI-8226 leukemia, 20.2%; with OVCAR-8 ovarian, 91.4%; in the test with OVCAR-5 ovarian, 101%; in the test on OVCAR-4 ovarian, 79.2%; in the test with SK-OV-3 ovarian it was 89.5%. The growth with IGROV1 ovarian is 85.5%; in the test on OVCAR-3 ovarian, 93.2%; in the test with HS 578T breast, 69.4%; with NCI/ADR-RES ovarian it was 99%; in the test with T-47D breast it was 64.5%; with BT-549 breast, 99.9%. The growth is 44.3% in the test with MDA-MB-435 melanoma; 74.3% in the test with SW-620 colon; 35.8% with MCF7 breast; 45% in the test on HCT-116 colon; 26.9% in the test on HCC-2998 colon; 54% in the test with KM12 colon.
As for `C[C@H]1c2[nH]c3ccccc3c2C[C@H]2C(=O)N(CCCCCCC(=O)NO)CC(=O)N21`, the growth was 30.8% in the test with SR leukemia; 73.8% with RPMI-8226 leukemia; 64.5% with OVCAR-8 ovarian; 80.7% with OVCAR-5 ovarian; 97.1% with OVCAR-4 ovarian; 101% in the test on SK-OV-3 ovarian. The growth with IGROV1 ovarian was 93%; in the test on OVCAR-3 ovarian it was 79.9%; with HS 578T breast, 66.7%; in the test with NCI/ADR-RES ovarian, 106%; in the test with T-47D breast, 61%; in the test on BT-549 breast, 96.5%. Moreover, the growth is 84% in the test on MDA-MB-435 melanoma; 80.5% in the test with SW-620 colon; 70.8% in the test with MCF7 breast; 72.8% with HCT-116 colon; 114% with HCC-2998 colon; 84.1% with KM12 colon.
`CNC1CCc2c(sc(NC(=O)c3ccc(C(C)(C)C)cc3)c2C(N)=O)C1` (centres undefined): the growth is 2.87% (active) in the test with SR leukemia; -5.86% (active) in the test with RPMI-8226 leukemia; 74.6% in the test on OVCAR-8 ovarian; 67% in the test on OVCAR-5 ovarian; 81.4% in the test with OVCAR-4 ovarian; 90.6% in the test on SK-OV-3 ovarian. Moreover, the growth in the test with IGROV1 ovarian is 65.8%; in the test on OVCAR-3 ovarian it was 61.3%; in the test with HS 578T breast, 57.3%; in the test on NCI/ADR-RES ovarian it was 78.2%; with T-47D breast, 53.6%; in the test with BT-549 breast it was 74.7%. Moreover, the growth in the test with MDA-MB-435 melanoma was 45.2%; in the test on SW-620 colon, -53.5% (active); with MCF7 breast, -34.2% (active); in the test with HCT-116 colon, 3.12% (active); with HCC-2998 colon, 28.6%; in the test with KM12 colon it was 10%.
Take `C#Cc1nc(C(C)=O)cs1`: the growth in the test with SR leukemia was 99.6%; with RPMI-8226 leukemia, 92.5%; in the test on OVCAR-8 ovarian it was 105%; with OVCAR-5 ovarian, 107%; with OVCAR-4 ovarian, 105%; with SK-OV-3 ovarian it was 93%. The growth in the test on IGROV1 ovarian was 101%; in the test with OVCAR-3 ovarian, 112%; in the test with HS 578T breast it was 104%; in the test with NCI/ADR-RES ovarian it was 103%; in the test with T-47D breast, 101%; in the test on BT-549 breast, 98.5%. Besides, the growth is 104% with MDA-MB-435 melanoma; 107% in the test with SW-620 colon; 90.8% with MCF7 breast; 95% in the test with HCT-116 colon; 114% in the test with HCC-2998 colon; 94.7% in the test on KM12 colon.
Turning to `O=C(NNc1nc2cc(F)ccc2n2c(CN3CCC(O)C3)ccc12)c1cnccn1` (centres undefined), the growth in the test on SR leukemia was 6.32% (active); in the test with RPMI-8226 leukemia, 27.4%; in the test on OVCAR-8 ovarian, 13.8%; in the test on OVCAR-5 ovarian, 41.4%; with OVCAR-4 ovarian, 18.9%; with SK-OV-3 ovarian it was 8.37% (active). In addition, the growth in the test on IGROV1 ovarian is 18.2%; in the test on OVCAR-3 ovarian it was 34.9%; in the test with HS 578T breast it was 75.9%; with NCI/ADR-RES ovarian, 2.49% (active); with T-47D breast it was 13%; in the test on BT-549 breast, 29.5%. In addition, the growth is 27.8% with MDA-MB-435 melanoma; 24.6% in the test with SW-620 colon; 8.92% (active) with MCF7 breast; 17.9% in the test on HCT-116 colon; 38.5% with HCC-2998 colon; 24.9% with KM12 colon.
Consider `CCCCCc1ccc(S(=O)(=O)Nc2cccc(-c3csc(NC(=O)CCCCCN4CCN(C)CC4)n3)c2)cc1`, for which the growth was -31.4% (active) with SR leukemia; -22.5% (active) in the test with RPMI-8226 leukemia; 81.9% in the test on OVCAR-8 ovarian; 88.8% in the test on OVCAR-5 ovarian; 71.4% with OVCAR-4 ovarian; 97.9% with SK-OV-3 ovarian. The growth in the test with IGROV1 ovarian was 69.6%; in the test on OVCAR-3 ovarian, 37.1%; in the test with HS 578T breast, 72.2%; in the test on NCI/ADR-RES ovarian, 89.8%; in the test with T-47D breast it was 43.7%; in the test on BT-549 breast it was 93.5%. Moreover, the growth is -33.8% (active) with MDA-MB-435 melanoma; -27.1% (active) with SW-620 colon; -1.18% (active) in the test on MCF7 breast; -36.2% (active) in the test with HCT-116 colon; -18% (active) in the test on HCC-2998 colon; 57.4% with KM12 colon.
